Assay outcomes from PubChem BioAssay.
CCT chaperon mod = High-Throughput Screening for Modulators of Cytosolic Chaperonin Activity; purified chaperonin ATPase assay, HTRF ADP detection, 30 min; activity change, % (test concentration not listed), hits read low; 0.3% of 360,000 active; in the data active = activity change below about -30%
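Enzyme 40 or 20 nM (batch-dependent) in Tris pH 7.4/KCl/MgCl2/DTT; cpd 76 uM single point; ATP 10 uM; 30 min 37 °C; Transcreener ADP HTRF detection, 30 min RT; ratio 665/615.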
Mm-Cpn inhibitor = Inhibitors of TCP-1 ring complex (TRiC) of Methanococcus maripaludis (MmCpn): qHTS | Chaperonin Mm-Cpn (Methanococcus maripaludis) | purified Mm-Cpn ATPase, ADP Transcreener TR-FRET | Potency, µM (doses to about 76.9 µM), actives largely listed as inhibitors | AID 504842, 2011 | 0.031% of 330,000 active; also: nearly all actives have a fitted effect of over 80% in size
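Measured: ADP formation by purified Mm-CPN. Conditions: 25 nM protein, 10 uM ATP, Tris pH 7.4 with Mg2+, K+ and DTT, 37°C for 30 min. Detection: Transcreener HTRF after 30 min at room temperature.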
PLK1 PBD inh = qHTS for Inhibitors of PLK1-PDB (polo-like kinase 1 - polo-box domain): Primary Screen | Serine/threonine-protein kinase PLK1 (Homo sapiens), P53350 | Plk1 PBD binding of FITC phosphopeptide, fluorescence polarization | Potency, µM, hits mostly inhibitors | 2.8% of 360,000 active; also: series mostly up to about 57 µM; nearly all actives have a fitted effect of over 65% in size
G9a inh = qHTS Assay for Inhibitors of Histone Lysine Methyltransferase G9a; Potency, µM (top dose mostly 102 µM), hits mostly inhibitors; AID 504332, 2011; G9a H3K9 monomethylation, AlphaScreen, 2 h; Histone-lysine N-methyltransferase EHMT2 (Homo sapiens), Q96KQ7; 8.8% of 350,000 active; also: nearly all actives have a fitted effect of over 75% in size
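G9a (20 nM) was preincubated 15 min with compound, then reacted 2 h at room temperature with 500 nM biotin-H3K9 peptide and 20 µM SAM. Monomethyl-H3K9 detected by AlphaScreen using anti-H3K9me1 antibody.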
Sfp PPTase inh = qHTS Assay for Inhibitors of Bacillus subtilis Sfp phosphopantetheinyl transferase (PPTase) | 4'-phosphopantetheinyl transferase ffp (Bacillus subtilis), Q9F4F7 | AID 1490, 2009 | Biochemical Sfp PPTase activity, qHTS | 3.5% of 310,000 active | Potency, µM, usual class: inhibitors;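 also: the enzyme is Sfp with the accession as filed and its product quenches rhodamine fluorescence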
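Fluorescence-quenching assay with 15 nM Sfp, 5 uM rhodamine-CoA and 12.5 uM BHQ-2-labelled ybbR peptide in pH 7.6 Hepes/MgCl2 buffer. Enzyme was pre-incubated with compound for 15 min at room temperature. Rate was taken from the 30-min fluorescence change (525/598 nm).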
VDR inhibitor = Inhibitors of the vitamin D receptor (VDR): qHTS; Vitamin D3 receptor (Homo sapiens), P11473; VDR-SRC2-3 peptide fluorescence polarization, 2 h; Potency, µM, hits mostly inhibitors; 0.93% of 400,000 active
Target sequence (P11473 whole entry, looked up): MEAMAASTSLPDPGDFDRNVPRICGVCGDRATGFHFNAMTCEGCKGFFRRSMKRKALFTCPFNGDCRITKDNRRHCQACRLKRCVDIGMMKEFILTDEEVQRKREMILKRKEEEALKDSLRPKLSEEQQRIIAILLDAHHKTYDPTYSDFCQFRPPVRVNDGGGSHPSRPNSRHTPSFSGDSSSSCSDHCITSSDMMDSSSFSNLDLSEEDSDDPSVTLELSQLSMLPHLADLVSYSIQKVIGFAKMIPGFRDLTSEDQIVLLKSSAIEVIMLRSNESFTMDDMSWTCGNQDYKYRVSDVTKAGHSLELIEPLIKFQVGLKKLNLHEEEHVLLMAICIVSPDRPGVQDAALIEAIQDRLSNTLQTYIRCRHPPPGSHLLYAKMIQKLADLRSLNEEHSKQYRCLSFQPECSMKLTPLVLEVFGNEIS
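Fluorescence polarization assay of small-molecule disruption of VDR binding to coregulator peptide SRC2-3. Compounds and controls pin-transferred, then read after 2 h incubation at ambient room temperature.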
A number is an active result; - = inactive; ? = inconclusive; . = no result given; [ ] = another dose, or the depositor's remark. The list is not random: actives were taken first. Their share in the collection is about 10%. Unless noted, calls follow the shape of the dose curve; as a rule, active = well fitted curve in the direction sought with a large enough effect; inconclusive = small, poorly fitted or top-dose-only effect, or another doubt; inactive = no such curve, though single readings can be large; an effect the other way counts as inactive or inconclusive.

SMILES | CCT chaperon mod | Mm-Cpn inhibitor | PLK1 PBD inh | G9a inh | Sfp PPTase inh | VDR inhibitor
COC(=O)N1[C@H](C)C=C[C@]1(Cc1ccccc1)C(=O)OC | - | . | - | . | - | -
CCOC(=O)C(=O)Nc1nccs1 | - | - | - | . | - | -
Cn1nnc2c(N3CCN(c4ccccc4F)CC3)ncnc21 | . | . | . | - | . | -
COc1ccc(S(=O)(=O)N2CCOCC2)cc1NC(=O)c1cc2ccccc2o1 | - | - | - | 44.7µM | . | -
CCCC[C@@H]1CCCO[C@@](C(=O)NCCN2CCOCC2)(C(F)(F)F)C1 | . | . | . | . | - | -
COc1ccc(C(C)=O)cc1COC(=O)c1cc2ccccc2cc1O | - | - | - | 45µM | - | -
Cc1ccc(NC(=S)c2ccc(N(C)C)cc2)cc1 | - | - | - | - | - | -
COc1ccc(OCC(O)CNC(C)c2ccccc2)cc1 (stereo not drawn) | - | - | - | - | - | -
CC(=O)c1cccc(NC(=O)c2cnn(-c3cccc(C)c3)c2-n2cccc2)c1 | . | . | . | - | . | -
N/C(=N\OS(=O)(=O)c1ccc2ccccc2c1)c1cccnc1 | - | - | ? | ? | - | -
Cc1ccsc1-c1n[nH]c(=S)n1CC(C)C | - | - | - | ? | ? | -
[O-]c1c[n+](-c2ccc(-[n+]3cc([O-])on3)cc2)no1 | - | - | - | - | 56.2µM | ?
CC(C)CCOP(=O)(c1ccc(N(C)C)cc1)C(Nc1ccccc1)c1ccc(N(C)C)cc1 (stereo not drawn) | - | - | - | 14.1µM | - | -
CS(=O)(=O)N1CCN(c2ccc(C(=O)NC34CC5CC(CC(C5)C3)C4)cc2[N+](=O)[O-])CC1 | - | - | 27µM | - | - | -
CCOC(=O)c1ccc(-n2c(N)c(C(=O)NCc3ccco3)sc2=S)cc1 | - | - | 24µM | ? | 35µM | ?
O=C(O)CC12CSc3[nH]c(=O)sc3C1c1ccccc1OC2=O (stereo not drawn) | . | - | . | 50µM | 14µM | .
Oc1ccc(F)c2cccnc12 | - | - | 5.3µM | - | - | 40µM
COc1ccc(C(=O)NNC(=O)C2CCCO2)cc1 (stereo not drawn) | - | - | 27µM | - | - | ?
CC(C)c1ccc(/C=N/n2c(-c3ccccc3)n[nH]c2=S)cc1 | - | - | - | -[0.501 µM] | - | -
Cc1ccc2oc(C(=O)N(Cc3cccc(F)c3)C3CCS(=O)(=O)C3)c(C)c2c1 (stereo not drawn) | . | . | . | - | . | -
N#CC1=C(N)Oc2n[nH]c(-c3cccs3)c2C1c1ccncc1 (stereo not drawn) | - | - | - | - | - | -
O=C(c1ccco1)N(Cc1cc2ccccc2[nH]c1=O)CC1CCCO1 (stereo not drawn) | - | - | - | - | - | -
O=C(CCN1C(=O)/C(=C\c2cccs2)SC1=S)Nc1ccccn1 | - | - | - | ? | - | -
COC(=O)CC1C(=O)NCCN1C(=S)NC(=O)c1ccccc1[N+](=O)[O-] (stereo not drawn) | - | - | - | ? | 79µM | -
CC1(C)C(=O)N(OCc2ccccc2)C(C)(C)C(=O)N1OCc1ccccc1 | -31.9 | - | - | - | - | -
SMILES | CCT chaperon mod | Mm-Cpn inhibitor | PLK1 PBD inh | G9a inh | Sfp PPTase inh | VDR inhibitor
CCN(CC)S(=O)(=O)c1ccc(N2CCOCC2)c(NC(=O)C23CC4CC(CC(Cl)(C4)C2)C3)c1 | -72 | - | - | - | - | -
O=C(CCC1CCCNC1)c1ccccc1 (stereo not drawn) | . | ? | . | 50µM | - | .
COc1ccc(-c2nc(-c3ccccc3)nc(Cl)c2C#N)cc1 | - | - | - | ? | - | -
CCCCn1c(SCC(=O)N2CCC(C)CC2)nc2ccsc2c1=O | - | - | - | - | - | -
CCCn1c2ccccc2c2cnn(CC(=O)NCCc3cc(OC)ccc3OC)c(=O)c21 | . | . | . | - | . | -
Cc1cccc(-n2c(O)c(C=Nc3ccccc3-c3n[nH]c(=S)[nH]c3=O)c3ccccc3c2=O)n1 | - | - | 27µM | 40µM | - | -
COc1ccc(C(=O)N2CCN(Cc3ccccc3[N+](=O)[O-])CC2)cc1 | - | - | - | 16µM | - | -
